Test results reported in ChEMBL document CHEMBL4513216, “Probing the Open Global Health Chemical Diversity Library for Multistage-Active Starting Points for Next-Generation Antimalarials” (ACS Infect Dis, 2020).
Hit rate of the full screen: of about 69,000 compounds, about 8,600 (12%) showed an effect of 50% or more. Many of the other results were omitted from the sample, so strong results are more common in it than they were.

system: Plasmodium berghei; test: Screen against P. berghei liver stage (PbLuc), transformed with Luciferase, at 10uM; format: functional, HepG2; details: tested at 10 uM

| Compound | INHIBITION |
| --- | --- |
| CCn1nc2c(cc1=O)CN(c1ncnc3ccsc13)CC2 | 93.6% |
| CCC1(CC)Cc2ccccc2-c2nc(NCCCO)[nH]c(=O)c21 | 62.3% |
| CC(C)c1cc(NC(=O)CNC2CCc3nc(C(C)C)nn3C2)on1 (stereo not drawn) | 35.7% |
| CC(=O)N1CCC2(C=C(C(=O)NC3CC3)c3ccccc32)CC1 | -25.8% |
| CCC1CN(C(=O)Cc2coc(-c3ccccc3)n2)CCO1 (stereo not drawn) | 7.4% |
| O=S(=O)(Cc1c(F)cccc1F)NCCOc1cccnc1 | 42.4% |
| Cc1nc(CNC(C)c2cccc(S(=O)(=O)N(C)C)c2)no1 (stereo not drawn) | 39.7% |
| Cc1nc(-c2cnn(C)c2)nc2c1CN(C(=O)c1cccn1C)CC2 | -6.46% |
| CCCNC(=O)c1cc2c(s1)CCN2C(=O)c1ccccc1 | -27% |
| COCc1ncn2c1CN(S(=O)(=O)c1cccc(F)c1)CC2 | -58.3% |
| COCC(=O)Nc1ccc(-c2noc([C@@H]3CCCN3C(C)C)n2)cn1 | 35.8% |
| O=S(=O)(NCCCN1CCCC1)c1cc(F)cc(F)c1 | 71.3% |
| COCCN1CC2(CCCN(C(=O)NCCc3cccs3)C2)CCC1=O (stereo not drawn) | 56.5% |
| O=C(NCCn1ccnc1)N1CCCC1c1cccs1 (stereo not drawn) | 7.333% |
| O=c1occ(CN2CCOCC2)c(O)c1CN1CCOCC1 | 3.19% |
| CCc1noc(CN2CCN(Cc3cccs3)CC2)n1 | 3.73% |
| C=C1C(C)(C)[C@@H]2CC[C@]1(C(=O)N1CCC(Cn3cc(CO)nn3)CC1)C2 | 45.6% |
| CCS(=O)(=O)NC[C@]12COC[C@H]1CN(Cc1ccsc1)C2 | 53.9% |
| CCN(CC)S(=O)(=O)CC(=O)N1CCc2ccc(C)cc21 | 57.5% |
| Cc1cc(C(F)(F)F)nc(C2COCCN2S(C)(=O)=O)n1 (stereo not drawn) | 33.65% |
| CCc1nc(C2CCCN(C(=O)c3cc(C(C)C)[nH]n3)C2)no1 (stereo not drawn) | 21.6% |
| Cc1nc(C)n(CC2CCCN2Cc2nc(-c3ccccn3)no2)n1 (stereo not drawn) | 32.7% |

| Compound | INHIBITION |
| --- | --- |
| CCn1cc(CN2CCN(C(=O)c3cc(Br)cs3)CC2)c(C)n1 | 38.3% |
| O=C(c1cccc(Cl)c1)N1CC[C@H]2[C@H]1CCN2CC1CCOCC1 | 30.1% |
| CCn1cnnc1CNC(=O)c1cc(Cl)c(I)cc1OC | -7.31% |
| COc1cccc(N2C(=O)CC3(CCNCC3)C2=O)c1 | 22.3% |
| COCC1c2nnn(C)c2CCN1C(=O)CCc1cccc(OC)c1 (stereo not drawn) | 52.1% |
| COc1ccc(CNC(=O)N(C)CC(C)(C)O)cc1OC | 46.6% |
| Oc1cccc2ccc(CN3CCC4(CCNCC4)C3)nc12 | 15.9% |
| CCOc1cc(CN(C)CCCO)ccc1OC(F)F | 31.4% |
| O=C(C1CCC1)N1C[C@@H](c2ccsc2)[C@@H]2CN(C3CCCC3)CC[C@@H]21 | 5.34% |
| O=C(c1ccc(Cn2ccccc2=O)o1)N1CCSCC1 | 20.45% |
| Cc1nn(C)c(C)c1CCNC(C)c1ccc(-n2ccnc2C)cc1 (stereo not drawn) | 87.6% |
| COc1ccc(Cc2noc(-c3ccc(NC(C)CO)nc3)n2)cc1 (stereo not drawn) | 52.2% |
| CCOCC(=O)N1Cc2nccn2CC(CN(C)C)C1 (stereo not drawn) | -7.7% |
| CCOCc1cccc(S(=O)(=O)Nc2ccn(CC)n2)c1 | 18.4% |
| Cn1c(=O)c2cc(C(=O)NCCOCC(F)(F)F)ccc2n(C)c1=O | 27.8% |
| CCc1cc(C(=O)N2CCC(c3cc4ncccc4cn3)CC2)on1 | 20.8% |
| CSc1ccc(C(=O)C2CCCN(C(=O)CCn3cncn3)C2)cc1 (stereo not drawn) | 22.2% |
| Cc1n[nH]c(CN2CCN(C(=O)C3CCC3)[C@@H]3CS(=O)(=O)C[C@@H]32)n1 | -2.79% |
| CC1N(CC2CC2)C(=O)COC12CCN(C(=O)c1ccno1)CC2 (stereo not drawn) | 11.3% |
| COC1CCN(c2ccc(F)cc2CN(C)C(C)C(N)=O)CC1 (stereo not drawn) | 7.3% |
| O=C(Cc1cccnc1)N1CCCC2(CCN(CC3CCOCC3)C2)C1 (stereo not drawn) | 18.5% |
| CC(CC(=O)c1ccco1)NC(=O)c1ccccn1 (stereo not drawn) | 42.1% |

| Compound | INHIBITION |
| --- | --- |
| CS(=O)(=O)NC[C@H]1OC[C@@H]2CCN(Cc3ccc(F)cc3)C[C@@H]21 | -16.2% |
| O=C(O)c1cc2c(nc1-c1ccsc1)CCN(C1CCOC1)CC2 (stereo not drawn) | 11.3% |
| Cc1ccccc1S(=O)(=O)N(C)[C@@H]1CC[C@@H](n2ccnc2C)[C@@H]1O | 38.15% |
| CNc1cc(N2CCCC2CNCc2cccs2)ncn1 (stereo not drawn) | 36.8% |
| CN(Cc1ccccc1)CC(O)Cn1cnc2ccc(Br)cc2c1=O (stereo not drawn) | 14.92% |
| Cc1cc(C)n(C2CN(CC(=O)N(C)Cc3ccc(C)o3)C2)n1 | 71.9% |
| Cc1nc(C(=O)N(CC(=O)N(C)C)CC(F)(F)F)c2ccccn12 | 53.3% |
| CCC[C@@H]1CN(Cc2ccccc2-c2ccco2)C[C@H]1NC(C)=O | -20% |
| COCCC(=O)NC1CCN(CC2(c3cccc(F)c3)CCCC2)CC1 | 12.3% |
| CNc1cc(-c2ccc(COCCN)cc2)c2cc[nH]c2n1 | -8% |
| O=C(NC1CCCN(CCCc2ccccc2)C1)c1ccc(Cl)s1 (stereo not drawn) | 35.1% |
| COc1ccc(CN(C)CC2(O)CCNC2)cc1 (stereo not drawn) | 20.85% |
| Cc1cccc(CN(Cc2ccccn2)Cc2ncc(C(C)(C)C)o2)c1 | 71.5% |
| CN(Cc1ccc(C#N)cc1)Cn1nccc1-c1cccnc1 | 50.5% |
| Cc1ccc(CN2Cc3ccccc3OC3(CCC(CO)CC3)C2)o1 (stereo not drawn) | 44.1% |
| Cc1cnc2cc(C3CCN(C(=O)c4ccncc4)CC3)[nH]c2n1 | 38.8% |
| Cc1ccc(-c2cnc3n2CCN(C)C32CCN(CC3CC3)CC2)cc1 | -12.1% |
| Cc1nn(C)c(N2CCOCC2)c1CNC1CCc2cc(F)ccc21 (stereo not drawn) | 6% |
| c1cc2c(cc1CN1CCN(Cc3noc(C4CC4)n3)CC1)OCO2 | -28% |
| CN1[C@@H](c2ccccc2)[C@@H](C(=O)NCC2CCOCC2)C[C@@]1(C)C(=O)O | 41.5% |
| CCN1C[C@H]2N(c3ncccn3)CCC[C@@]2(C(=O)NCC2CC2)C1 | 19.5% |
| CCN(C(=O)C1CC1)C(c1cccnc1)c1ccc2c(c1)CCO2 (stereo not drawn) | 21.8% |

| Compound | INHIBITION |
| --- | --- |
| CC(C)NC(=O)N1CCC2(CC(=O)N(c3cccc(C#N)c3)C2)C1 (stereo not drawn) | 66.5% |
| [O-][S+](Cc1c(F)cccc1Cl)Cc1nnnn1C1CC1 (stereo not drawn) | 19.8% |
| COc1ccc(C(C)N(C)Cc2c(C3CC3)[nH]c3ncccc23)cc1 (stereo not drawn) | 44.8% |
| COc1ccc(-c2cc(C3(O)CCCC3)on2)cc1 | -111% |
| Cc1nc(CCC(N)=O)cc(C2CCCN2S(C)(=O)=O)n1 (stereo not drawn) | 26.1% |
| CN(C)C(=O)C1CCCN1CCCNC(=O)c1cccc2[nH]ncc12 (stereo not drawn) | 23.2% |
| CCN(CC)C(=O)c1c(Br)cnn1CC | 29.3% |
| CC(=O)NCCNC(=O)c1sc(-c2ccc(Cl)cc2)nc1C | -14.75% |
| COc1ccc(C(=O)NC2CC2)c(OC2CCN(C3CCC3)CC2)c1 | 29.4% |
| CC(=O)N1CC=C(n2c(=O)[nH]c3ccccc32)CC1 | 21.4% |
| Cc1n[nH]c(SCC(=O)N[C@@H](C)C(N)=O)n1 | 4.41% |
| CCN1Cc2cc(F)ccc2N(CC(O)C(F)(F)F)CCC1=O (stereo not drawn) | 47.2% |
| C1CC(NCc2nnc(C3CC3)o2)CN(Cc2noc(C3CC3)n2)C1 (stereo not drawn) | -19.9% |
| CCN(CC)S(=O)(=O)N1CCCN(CC2CCCO2)CC1 (stereo not drawn) | 41.7% |
| CCNC(=O)[C@@H]1C[C@H](N)CN1c1cc(C(F)(F)F)nc(N2CCCC2)n1 | -122% |
| Cc1cnc(C(=O)N2C[C@H]3CN(Cc4cccnc4)C[C@H]3C2)cn1 | -6.21% |
| NC(=O)C1(c2cnccn2)CCCN1Cc1ccncc1 (stereo not drawn) | 72.3% |
| CCn1cnnc1CNC(=O)N1CCOC(c2ccc(Cl)cc2)C1 (stereo not drawn) | 27.5% |
| CN(C)C(=O)c1ccc(NCCNc2ccc3ccccc3n2)nc1 | 8.13% |
| NC(=O)c1csc(N2C[C@@H](CN3CCC(O)CC3)[C@@H](CO)C2)n1 | 19.6% |
| Cc1ncccc1Oc1nccnc1C1CCN(C(C)C)CC1 | 40.9% |
| CCS(=O)(=O)N1CCC(Nc2c(Cl)cccc2C#N)CC1 | 29.4% |

| Compound | INHIBITION |
| --- | --- |
| Cc1cnn(CC2CCCN2C(=O)c2csc(C3CC3)n2)c1 (stereo not drawn) | -23.9% |
| Cc1nc(CNC2CCN(Cc3ccccc3)C2)sc1C (stereo not drawn) | 47.9% |
| COCCOCC(=O)N1CCc2cc(Cl)cc(Cl)c2C1 | 1.86% |
| Cc1nc(-c2ccsc2)ccc1C(=O)NC(C)CN1CCOCC1 (stereo not drawn) | -4.43% |
| CCn1ccc(NS(=O)(=O)c2cccc(CSC)c2)n1 | -3.83% |
| CO[C@@H]1CCN(C(=O)Cc2ccc(F)cc2)[C@@H]1Cc1cccnc1 | 55.4% |
| CCc1nc(C(=O)N2CCN(C)CC2)nn1-c1ccccc1Cl | 34.7% |
| CC(C)CN1CCS(=O)(=O)[C@@H]2CCN(S(=O)(=O)CC(C)C)CC[C@@H]21 | 2.41% |
| O=C(O)c1cccc(N2CCC(Oc3cccc(F)c3)CC2)n1 | 35% |
| O=c1ccc2c(n1CC1CC1)CCC(NCc1cccs1)C2 (stereo not drawn) | 92.8% |
| Cc1nc(C)n(CC2CN(CCCOc3ccccc3C)CCO2)n1 (stereo not drawn) | 24.4% |
| N#Cc1ccc(F)c(CNC(=O)NCCC(=O)NC2CCCC2)c1 | 22.5% |
| O=C(CCC1CCCO1)N1CCc2nc(-c3cnccn3)nc(O)c2C1 (stereo not drawn) | -22.6% |
| COc1cc(Cl)cc(CN2CCCC(N3CCCC3)C2)c1OC (stereo not drawn) | 77.6% |
| COCC(O)CN(C)c1cc(C(F)(F)F)nc(-c2cccnc2)n1 (stereo not drawn) | 85.1% |
| CNCC(=O)N1CCCC(c2nccnc2Oc2cccc(F)c2)C1 (stereo not drawn) | 49.5% |
| Cc1nc(-c2ccncc2)ncc1C(C)NC(=O)C1=NN(C)C(=O)CC1 (stereo not drawn) | -9.29% |
| Cc1cnc(CN2CCN(c3nc(C)cs3)C(C)C2)cn1 (stereo not drawn) | 78.8% |
| CCN(CC)C(=O)[C@@H]1C[C@H](N)CN1c1nnc(-c2ccccc2)s1 | 56.3% |
| Cc1cc(-n2cccn2)ccc1CN1CCOCC(CN(C)C)C1 (stereo not drawn) | 62.2% |
